Results published in PubChem BioAssay AID504697 (The Scripps Research Institute Molecular Screening Center, 2011).
Values without a mark were called inactive. Calls of active or inactive are those of the source.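 How the source made its calls: active means EC50 at or below 10 µM; inactive means EC50 above 10 µM.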

assay: compound autofluorescence in calcium buffer – biochemical, fluorescence, no RTF in test wells, artefact control for cardiac thin filament activator project, dose response (AID 504697); conditions: compound-only fluorescence in RTF assay buffer with Ca2+ (no RTF in test wells), artifact counterscreen;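 further: emission near 535 nm under roughly 485 nm excitation as for IANBD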

Row | SMILES | EC50
1 | CCC(C(=O)O)N1C(=O)/C(=C/c2cccn2C)SC1=S (stereo unspecified) | 35.3 µM
2 | NC(=O)NC(=O)COC(=O)c1cccc(NS(=O)(=O)/C=C/c2ccccc2)c1 | > 71.5 µM
3 | O=C(CCSc1ccccc1)N1CCN(C(=O)c2ccco2)CC1 | > 71.5 µM
4 | CC1CN(c2ccc(NS(=O)(=O)c3ccccc3)cc2C(=O)O)CC(C)O1 (stereo unspecified) | > 71.5 µM
5 | CN1C(=O)/C(=C/C=C2\SCCN2C)OC1=S | 15.9 µM
6 | c1ccc(Cn2c(-c3ccccc3)nc3nc4ccccc4nc32)cc1 | > 71.5 µM
7 | c1ccc2[nH]c3cc4ncnc4cc3nc2c1 | 17.9 µM
8 | COc1cc(N2CCCC2)c(OC)cc1/C=C1/NC(=S)NC1=O | 4.35 µM (active)
9 | O=C1c2ccccc2C(Nc2cccnc2)N1Cc1ccccc1Cl (stereo unspecified) | > 71.5 µM
10 | N=C1c2ccccc2CN1c1ccc(S(=O)(=O)N2CCCCC2)cc1 | > 71.5 µM
11 | CCCN1C=CC(=CC=C(C#N)C#N)C=C1 | 19.9 µM
12 | NC(=O)C1CCN(C(=O)c2ccc(-c3ccccc3)cc2)CC1 | > 71.6 µM
13 | C=CCn1c(=O)[nH]c2nc3cc(N=CN(C)C)c(C)cc3nc2c1=O | 4.96 µM (active)
14 | CN(C)c1ccc(N=Cc2nc(-c3ccccc3)oc2O)cc1 | 6.84 µM (active)
15 | COc1ccccc1NS(=O)(=O)c1cc([N+](=O)[O-])ccc1N/N=C/c1c(C)[nH]c2ccccc12 | 9.25 µM (active)
16 | O=C(CO/N=C/c1ccccc1OC(F)F)NCc1cccs1 | > 71.5 µM
17 | CC1(C)CC(=O)C=C(Nc2ccccc2N)C1 | > 71.5 µM
18 | CCn1c(=O)c(C(=O)CN2CCCc3ccccc32)c(N)n(Cc2ccccc2)c1=O | 62.2 µM

Row | SMILES | EC50
19 | CN1CCS/C1=C/C=C1\SC(=S)N(CC(=O)O)C1=O | 2.28 µM (active)
20 | COC(=O)C(=N/Nc1ccccc1C(=O)OC)/C(C)=N/O | > 71.5 µM
21 | Cc1cccc(/C=N/NC(=O)C(C)Nc2cccc3ccccc23)n1 (stereo unspecified) | 26.9 µM
22 | COc1ccc(/C=N/NC(=O)c2cccnc2)cc1CN1CCOCC1 | > 71.5 µM
23 | N#C/C(=C\c1ccc(N2CCOCC2)o1)C(=O)NC1CCCCC1 | 16.5 µM
24 | Cc1cc2nc(C3CCCN(C(=O)NCc4ccccc4)C3)[nH]c2cc1C (stereo unspecified) | > 71.6 µM
25 | Cc1ccc[n+](-c2nc([O-])sc2C=O)c1 | 5.53 µM (active)
26 | Cc1cc(C=C2C(=O)c3ccccc3C2=O)c(C)n1-c1ccccc1 | 29.9 µM
27 | COC(=O)c1sc(N2C(=O)C(O)=C(C(=O)c3ccc(C)o3)C2c2ccc(F)cc2)nc1C (stereo unspecified) | > 71.4 µM
28 | COc1c(O)cccc1-c1nnn(CCC(=O)OCC(=O)c2ccccc2)n1 | > 71.5 µM
29 | Cn1ncc2c(O/N=C(\N)c3ccc(C(F)(F)F)cc3)ncnc21 | > 71.5 µM
30 | Cc1ccc(C)c(C(=O)CSc2n[nH]c(C(C)C)n2)c1 | > 71.5 µM
31 | CC(=O)Nc1ccc2cc3ccc(NC(C)=O)cc3nc2c1 | > 71.5 µM
32 | C=CCN1C(=O)c2ccccc2NC1c1cc(Br)cs1 (stereo unspecified) | > 71.5 µM
33 | CC(=O)Oc1ccc(N2C(=O)C3C(C2=O)C(C(=O)c2ccc(Cl)cc2)N2CCCC32)cc1 (stereo unspecified) | 58.7 µM
34 | Cc1ccc(N2C3=C(C(=O)CC(C)(C)C3)C(c3cn(C)nc3C)C3=C2CC(C)(C)CC3=O)cc1 | 17.1 µM
35 | CN(/N=C/c1ccc(N(C)C)cc1)C1=NS(=O)(=O)c2ccccc21 | 22.5 µM
36 | Cc1ccc(N2C(=O)C3C(C(=O)c4ccccc4)=NN(c4ccccc4)C3C2=O)cc1 (stereo unspecified) | 33.8 µM
